Screening results (PubChem)
Most compounds without a hit are left out; they make up all but 4.2% or so of the library.
D1 ag – activates the human D1 dopamine receptor; HEK293 T-REx D1 cells, calcium flux, agonist mode; AID 504660; actives 1% (n = 360,000); activation, % at 2 µM; P21728; in the data active means activation above about 30%
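Agonism was scored from calcium flux recorded over 180 s (1 read/s) after pintool compound addition, following a 10-cycle baseline. Cells were inducible force-coupled HEK293 TREx D1, plated overnight at 30 C and loaded with no-wash calcium dye.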
D1 potentiator – potentiators of human D1 dopamine receptor; P21728; HEK293 TREx D1 cells, calcium flux, dopamine EC20 potentiation; potentiation, % at 10 µM; actives 0.036% (n = 360,000); in the data active means potentiation above about 30%
TRPV1 ag – human TRPV1 agonism; TRPV1-expressing cells, Fluo-8 calcium influx, agonist mode; activation, % at 8.33 µM; actives 0.19% (n = 320,000); AID 540275; in the data active means activation above about 80%; inconclusive means between about 30% and that limit
Target sequence (Q8NER1 whole entry, looked up): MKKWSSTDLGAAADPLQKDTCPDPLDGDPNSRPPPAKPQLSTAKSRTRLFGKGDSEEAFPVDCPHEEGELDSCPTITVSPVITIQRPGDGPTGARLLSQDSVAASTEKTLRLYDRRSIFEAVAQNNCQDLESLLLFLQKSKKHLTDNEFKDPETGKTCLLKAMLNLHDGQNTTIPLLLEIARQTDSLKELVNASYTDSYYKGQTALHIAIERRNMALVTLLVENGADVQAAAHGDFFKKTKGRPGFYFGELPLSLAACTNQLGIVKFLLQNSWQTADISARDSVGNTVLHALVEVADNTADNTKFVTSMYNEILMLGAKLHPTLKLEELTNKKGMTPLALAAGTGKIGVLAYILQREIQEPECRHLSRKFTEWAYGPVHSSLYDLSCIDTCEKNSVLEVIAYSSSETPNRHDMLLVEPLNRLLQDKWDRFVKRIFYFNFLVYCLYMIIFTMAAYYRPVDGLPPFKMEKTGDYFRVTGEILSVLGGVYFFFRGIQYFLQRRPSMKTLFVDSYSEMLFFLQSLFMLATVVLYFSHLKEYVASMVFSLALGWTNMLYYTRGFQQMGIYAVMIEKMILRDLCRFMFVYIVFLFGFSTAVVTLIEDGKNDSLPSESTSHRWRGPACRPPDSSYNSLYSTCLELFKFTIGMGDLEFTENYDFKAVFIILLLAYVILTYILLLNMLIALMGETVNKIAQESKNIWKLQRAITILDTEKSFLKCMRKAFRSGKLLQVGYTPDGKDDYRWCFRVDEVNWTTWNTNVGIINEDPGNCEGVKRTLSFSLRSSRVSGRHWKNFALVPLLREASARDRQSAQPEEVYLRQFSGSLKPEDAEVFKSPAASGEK
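TRPV1-expressing cells were cultured overnight at 35.5C and loaded with Fluo-8 calcium dye for 40 to 90 min at room temperature. After a 10 s baseline, compound was added and calcium influx was read kinetically for 3 min (ex 480/em 520 nm).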
TRPV1 PAM – human TRPV1 potentiation. actives 0.02% (n = 320,000). Q8NER1. TRPV1-expressing cells, Fluo-8 calcium influx, capsaicin EC20 potentiation. potentiation, % at 8.33 µM; in the data active means potentiation above about 80%; inconclusive means between about 30% and that limit
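Fluo-8 calcium influx in TRPV1-expressing cells, kinetic read (ex 480/em 520 nm). Compound added and read 3 min for agonist activity, followed by capsaicin at EC20 final and 2 min further read for enhancement.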
D1 antagonist – blocks dopamine activation of the human D1 receptor; P21728; HEK293 TREx D1 cells, calcium flux, dopamine EC80; stronger effect = lower value; activity change, negative = inhibition, % at 10 µM; actives 3.2% (n = 360,000); in the data active means activity change below about -30%
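Tetracycline-induced HEK293 T-REx cells with force-coupled D1 receptor were loaded with a no-wash calcium dye. Compound was added after a 10 s baseline and read kinetically for 180 s; EC80 dopamine was then added and calcium flux followed another 180 s.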
Each line names hits and unclear results; the compound was inactive in the other large screens; ! = not confirmed by another sample.

COc1cccc(N2CCN(C(=O)c3ccc(N4C(=O)NC5CC4(C)Oc4ccccc45)cc3)CC2)c1 (stereo unspecified)	none
CCN(CC)c1ccc(/C=C(\C#N)c2nc(-c3cccs3)c(NC(C)=O)s2)cc1	D1 ag 214
Cc1nn(-c2ccccc2)nc1C(=O)NN	TRPV1 PAM inconclusive
CCn1cc2nc(SCc3cccc(OC)c3)n(Cc3ccc(Cl)cc3)c(=O)c2n1	none (no result: TRPV1 ag, TRPV1 PAM)
CN1CCN(C2=Nc3cc(F)ccc3Cc3ccccc32)CC1	D1 antagonist -84
CCc1ccc(NC(=O)c2nn(-c3ccc(OC)cc3)c(=O)c3c2c2ccccc2n3C)cc1	none (no result: TRPV1 ag, TRPV1 PAM)
Cc1c(Br)c([N+](=O)[O-])nn1CC(=O)Nc1ccc(CC#N)cc1	none
COc1ccc(C(C)NC(=O)C23CC4CC(CC(C4)C2)C3)cc1OC (stereo unspecified)	none
CCCc1cc(NCCCCO)n2c(nc3ccccc32)c1C#N	D1 antagonist -35.9
Cc1ccccc1N=Nc1c(O)n(C)c2ccccc12	D1 antagonist -39
S=C(Nc1ccc(Cl)cc1Cl)NC1CCN(Cc2ccccc2)CC1	none
CC[n+]1ccc(/C=C/c2c[nH]c3ccccc23)cc1	D1 ag 64
COc1ccc(NC(=O)CSc2nc(-c3cccs3)cc(C(F)(F)F)c2C#N)cc1	none (no result: TRPV1 ag, TRPV1 PAM)
CCCCN(C)CCNC(=O)C1CCN(c2nc3ccc(CC)cc3s2)CC1	D1 ag 64.9, D1 antagonist -55.4 (no result: TRPV1 ag, TRPV1 PAM)
COc1cc(/C=C2\S/C(=N/S(=O)(=O)c3ccc(C)cc3)NC2=O)c([N+](=O)[O-])cc1OC	none
Cc1nc2ccc(S(=O)(=O)N(C)CC(=O)Nc3cccc(C(F)(F)F)c3)cc2s1	D1 antagonist -33 (no result: TRPV1 ag, TRPV1 PAM)
Cc1ccccc1NC(=O)Nc1cccs1	D1 antagonist -36
Cc1c(Cl)cccc1NC(=O)CCn1c(=O)c2cccn2c2ccccc21	none (no result: TRPV1 ag, TRPV1 PAM)
COCCCNC(=O)C1CCN(c2nnc(-n3cccc3CNc3ccc(C)cc3)s2)CC1	none (no result: TRPV1 ag, TRPV1 PAM)
CN(CC(=O)Nc1ccc(Cl)c(C(F)(F)F)c1)C(=O)c1ccc(OCC2CCCO2)cc1 (stereo unspecified)	D1 antagonist -49
COc1cc(C(CC(=O)Nc2cccc(C(C)=O)c2)N2Cc3ccccc3C2=O)cc(OC)c1OC (stereo unspecified)	none (no result: TRPV1 ag, TRPV1 PAM)
O=C(Oc1ccc(Nc2ncnc3ccccc23)cc1)c1cccnc1	D1 antagonist -47.1
O=C1c2ccccc2S(=O)(=O)N1CC1CC(c2ccc(Cl)cc2)=NO1 (stereo unspecified)	D1 antagonist -34
Cc1cc(C)cc(NC(=O)c2nnn(Cc3cc(C)ccc3C)c2N)c1	D1 antagonist -43.9
O=C(NCc1ccc2c(c1)OCO2)C(=O)NCC1OCCN1S(=O)(=O)c1ccc(Br)cc1 (stereo unspecified)	none
OCCCc1nc2n(n1)C(c1cccs1)C=C(c1ccccc1)N2 (stereo unspecified)	D1 ag 34.3 (no result: D1 potentiator)
CCSc1ccc2c(c1)N(CCCN1CCN(C)CC1)c1ccccc1S2	D1 antagonist -91
CCCCC(=O)Nc1ccc(C(=O)NCCN2CCOCC2)cc1	D1 antagonist -58
O=C(CN1C(=O)NC2(CCCCCC2)C1=O)c1ccc(F)cc1	D1 antagonist -49
Cn1ncc(-c2ccno2)c1C(=O)O	D1 ag 37.4
C=CCn1c(O)c(N=Nc2ccccc2)c2ccccc21	none
COc1ccc(S(=O)(=O)NCC2CCCN(Cc3ccccc3C)C2)cc1 (stereo unspecified)	D1 antagonist -30
CCn1cc(S(=O)(=O)c2ccccc2)c(=O)c2cc(F)c(N3CCN(c4ccccc4)CC3)cc21	none (no result: TRPV1 ag, TRPV1 PAM)
COc1c(Cl)cc(C(=O)Nc2ccccc2-c2ccccc2)cc1Cl	TRPV1 ag inconclusive, D1 antagonist -31
O=c1/c(=C/c2ccc(O)cc2)sc2n1CCCN=2	none
C=CCNC(=O)NC(=O)COC(=O)/C(C#N)=C/c1cc(C)n(CCC(C)C)c1C	none
O=C(NCCNc1ccc([N+](=O)[O-])cc1C(F)(F)F)c1cccc(F)c1	none
O=C(c1ccc2c(c1)N(Cc1cccc(Cl)c1)C(=O)c1ccccc1S2=O)N1CCC(Cc2ccccc2)CC1 (stereo unspecified)	none (no result: TRPV1 ag, TRPV1 PAM)
Cc1ccc(NC(=S)Nc2ccc(Br)cc2)cc1	D1 antagonist -33
CC(C)c1ccc(NC(=O)C2CCCN(S(=O)(=O)c3cccc4cccnc34)C2)cc1 (stereo unspecified)	none (no result: TRPV1 ag, TRPV1 PAM)
Cc1ccc(OCC(=O)Nc2ccc(S(=O)(=O)N3CCN(C)CC3)cc2)cc1	none
O=C(NC1CCN(Cc2ccccc2)C1)c1cc(S(=O)(=O)N2CCOCC2)ccc1Cl (stereo unspecified)	D1 antagonist -30
CCN(CC)c1cc(C)c2cc(NC(=O)c3ccc(Br)o3)ccc2n1	TRPV1 ag inconclusive, D1 antagonist -55
COc1ccc(NC(=O)Cn2cc(S(=O)(=O)Cc3ccccc3)c3ccccc32)c(OC)c1	D1 antagonist -32
COc1ccccc1-c1nc(-c2ccc(Br)o2)no1	D1 antagonist -34.8!
CC(=O)Oc1ccc(C(=O)Nc2ccc(C3(C#N)CCCC3)cc2)cc1	TRPV1 PAM 86
O=C(CSc1nnnn1-c1ccc(O)cc1)c1cc2ccccc2o1	D1 ag 32.3
CC1(C)CC(=O)C(N=Nc2ccc(Cl)cc2)=C(O)C1	none
Cc1ccn2c(CN3CCOCC3)c(-c3ccccc3)nc2c1	D1 antagonist -32.4
Cc1ccc(C)c(NC(=O)CCC(=O)NNC(=O)COc2cc(C)ccc2C)c1	D1 antagonist -38
CCC(=O)N1CCc2cc(S(=O)(=O)NCCC(=O)Nc3ccc(OC)c(OC)c3)ccc21	D1 antagonist -40 (no result: TRPV1 ag, TRPV1 PAM)
CCc1ccccc1NC(=O)Nc1ccc2snnc2c1	D1 ag 33 (no result: TRPV1 ag, TRPV1 PAM)
CC(=O)c1c(C)[nH]c(C(=O)Nc2cccc3ccccc23)c1C	D1 antagonist -33
COc1ccc(CNC(=O)CN(c2ccc(OC)cc2)S(=O)(=O)c2c(C)[nH]c(=O)[nH]c2=O)cc1	none
CCC(=O)Nc1ccc(Cl)c(NC(=S)NC(C)=O)c1	none
Cc1ccc(OCC(O)CNC(C)c2ccccc2)cc1C (stereo unspecified)	D1 ag 32
C=CCN(c1ccccc1)S(=O)(=O)c1cccc(C(=O)NC2CCN(Cc3ccccc3)CC2)c1	TRPV1 ag inconclusive, D1 antagonist -37
CN1C(=O)NC(c2ccc(C(F)(F)F)cc2)C2=C1CC(C)(C)CC2=O (stereo unspecified)	D1 ag 32
Cc1ccccc1CCN1CCCC(CN(C)CC(C)(C)C)C1 (stereo unspecified)	D1 antagonist -53.9
Cc1cccc2cc3c(N)c(C(=O)Nc4ccc(N5CCOCC5)cc4)sc3nc12	none
